From the supplement of paper PMC11732987, “Enantioselective OTUD7B fragment discovery through chemoproteomics screening and high-throughput optimisation” (Communications Chemistry, 2025)

Tests used:
Experiment in all cases: log2 ratio of Biotin-Ahx-Ub-VS probe labelling (fragment/DMSO); higher = less target engagement (more negative = stronger competition), active = hit call of the paper (q ≤ 0.05, log2 ratio ≤ -1)
Settings in all cases: compound concentration: 200 uM; treatment time: 3 h
ALG13 = molecular target: T1, ALG13 (UniProt Q9NP73)
T1 sequence (whole entry): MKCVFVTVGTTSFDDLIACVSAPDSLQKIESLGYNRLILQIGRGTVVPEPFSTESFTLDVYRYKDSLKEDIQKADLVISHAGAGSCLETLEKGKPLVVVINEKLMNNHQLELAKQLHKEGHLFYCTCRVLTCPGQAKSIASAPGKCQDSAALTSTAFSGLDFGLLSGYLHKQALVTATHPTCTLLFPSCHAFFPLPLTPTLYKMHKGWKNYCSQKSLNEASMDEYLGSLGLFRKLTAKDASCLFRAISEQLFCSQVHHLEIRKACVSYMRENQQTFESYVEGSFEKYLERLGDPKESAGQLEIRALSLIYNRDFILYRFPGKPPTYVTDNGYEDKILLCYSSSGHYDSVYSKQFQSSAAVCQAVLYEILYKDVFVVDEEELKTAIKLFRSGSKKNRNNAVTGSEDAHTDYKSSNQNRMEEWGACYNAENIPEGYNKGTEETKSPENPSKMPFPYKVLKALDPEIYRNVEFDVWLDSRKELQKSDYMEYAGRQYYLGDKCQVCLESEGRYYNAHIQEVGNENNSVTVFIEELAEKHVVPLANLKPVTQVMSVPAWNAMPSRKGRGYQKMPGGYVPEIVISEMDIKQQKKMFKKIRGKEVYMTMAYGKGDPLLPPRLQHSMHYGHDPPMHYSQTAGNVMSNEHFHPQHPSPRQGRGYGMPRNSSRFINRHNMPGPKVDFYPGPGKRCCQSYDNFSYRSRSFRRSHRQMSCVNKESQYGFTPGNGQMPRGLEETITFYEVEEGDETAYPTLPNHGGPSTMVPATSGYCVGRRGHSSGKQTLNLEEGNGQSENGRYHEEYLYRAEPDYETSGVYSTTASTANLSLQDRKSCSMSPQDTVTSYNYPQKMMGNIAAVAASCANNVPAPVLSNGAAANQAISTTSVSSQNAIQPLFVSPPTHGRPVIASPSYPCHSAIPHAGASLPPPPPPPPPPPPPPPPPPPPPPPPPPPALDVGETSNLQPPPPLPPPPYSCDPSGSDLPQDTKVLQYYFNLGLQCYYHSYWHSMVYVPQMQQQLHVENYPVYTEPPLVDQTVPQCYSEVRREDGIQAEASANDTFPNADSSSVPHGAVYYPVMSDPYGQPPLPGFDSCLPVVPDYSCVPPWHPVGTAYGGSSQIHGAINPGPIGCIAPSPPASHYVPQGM
How it was run: (§1)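 HEK293T lysate (495 µg per sample, in Tris/CHAPS/IGEPAL buffer with protease inhibitors) was exposed in triplicate for 3 h to fragment at 200 µM or to vehicle, then to Biotin-Ahx-Ub-VS at 0.5 µM final for 1 h. Labelled DUBs were enriched on NeutrAvidin, digested with LysC and trypsin, and analysed by diaPASEF LC-MS/MS. Spectronaut label-free quantities were normalised to the global median, and values are average log2 ratios of fragment over vehicle from an unpaired t-test. Only proteins with ≥2 unique peptides were used.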

ATXN3 = ATXN3 (UniProt P54252)
How it was run: as §1

BAP1 = molecular target: T2, BAP1 (UniProt Q92560)
T2 sequence (whole entry): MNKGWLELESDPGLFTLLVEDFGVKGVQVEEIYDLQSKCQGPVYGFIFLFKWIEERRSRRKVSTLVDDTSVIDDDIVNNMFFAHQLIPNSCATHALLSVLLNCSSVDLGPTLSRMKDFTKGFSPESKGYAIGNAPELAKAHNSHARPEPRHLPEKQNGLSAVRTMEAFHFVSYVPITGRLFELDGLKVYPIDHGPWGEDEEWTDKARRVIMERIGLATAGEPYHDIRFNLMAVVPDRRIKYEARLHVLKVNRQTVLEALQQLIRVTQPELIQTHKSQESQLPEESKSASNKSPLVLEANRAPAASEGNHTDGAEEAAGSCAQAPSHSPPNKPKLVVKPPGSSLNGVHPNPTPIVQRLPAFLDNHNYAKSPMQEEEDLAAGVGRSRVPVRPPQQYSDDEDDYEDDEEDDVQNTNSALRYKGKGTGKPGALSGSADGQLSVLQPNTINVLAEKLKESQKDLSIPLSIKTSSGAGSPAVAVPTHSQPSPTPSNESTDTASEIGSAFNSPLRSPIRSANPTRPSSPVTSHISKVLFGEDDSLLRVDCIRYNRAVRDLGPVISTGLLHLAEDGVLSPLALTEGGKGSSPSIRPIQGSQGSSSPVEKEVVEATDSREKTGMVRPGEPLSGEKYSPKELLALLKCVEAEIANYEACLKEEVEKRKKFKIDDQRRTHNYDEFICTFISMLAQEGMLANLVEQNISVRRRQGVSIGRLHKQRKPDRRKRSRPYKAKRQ
How it was run: as §1

EIF3F = EIF3F (UniProt O00303)
How it was run: as §1

EIF3H = EIF3H (UniProt O15372)
How it was run: as §1

FAM105A = molecular target: T3, FAM105A (UniProt Q9NUU6)
T3 sequence (whole entry): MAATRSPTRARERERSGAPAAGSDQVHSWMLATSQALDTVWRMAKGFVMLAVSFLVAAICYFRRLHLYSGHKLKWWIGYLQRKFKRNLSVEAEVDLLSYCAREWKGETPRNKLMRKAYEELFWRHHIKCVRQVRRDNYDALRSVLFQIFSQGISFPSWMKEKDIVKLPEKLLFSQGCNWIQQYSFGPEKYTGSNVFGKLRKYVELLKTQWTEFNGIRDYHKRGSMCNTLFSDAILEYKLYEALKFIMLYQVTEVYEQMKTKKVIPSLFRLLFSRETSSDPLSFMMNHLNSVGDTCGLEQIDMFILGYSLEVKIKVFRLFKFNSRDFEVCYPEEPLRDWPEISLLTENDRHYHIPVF
How it was run: as §1

OTUB1 = OTUB1 (UniProt Q96FW1)
How it was run: as §1

OTUD4 = molecular target: T4, OTUD4 (UniProt Q01804)
T4 sequence (whole entry): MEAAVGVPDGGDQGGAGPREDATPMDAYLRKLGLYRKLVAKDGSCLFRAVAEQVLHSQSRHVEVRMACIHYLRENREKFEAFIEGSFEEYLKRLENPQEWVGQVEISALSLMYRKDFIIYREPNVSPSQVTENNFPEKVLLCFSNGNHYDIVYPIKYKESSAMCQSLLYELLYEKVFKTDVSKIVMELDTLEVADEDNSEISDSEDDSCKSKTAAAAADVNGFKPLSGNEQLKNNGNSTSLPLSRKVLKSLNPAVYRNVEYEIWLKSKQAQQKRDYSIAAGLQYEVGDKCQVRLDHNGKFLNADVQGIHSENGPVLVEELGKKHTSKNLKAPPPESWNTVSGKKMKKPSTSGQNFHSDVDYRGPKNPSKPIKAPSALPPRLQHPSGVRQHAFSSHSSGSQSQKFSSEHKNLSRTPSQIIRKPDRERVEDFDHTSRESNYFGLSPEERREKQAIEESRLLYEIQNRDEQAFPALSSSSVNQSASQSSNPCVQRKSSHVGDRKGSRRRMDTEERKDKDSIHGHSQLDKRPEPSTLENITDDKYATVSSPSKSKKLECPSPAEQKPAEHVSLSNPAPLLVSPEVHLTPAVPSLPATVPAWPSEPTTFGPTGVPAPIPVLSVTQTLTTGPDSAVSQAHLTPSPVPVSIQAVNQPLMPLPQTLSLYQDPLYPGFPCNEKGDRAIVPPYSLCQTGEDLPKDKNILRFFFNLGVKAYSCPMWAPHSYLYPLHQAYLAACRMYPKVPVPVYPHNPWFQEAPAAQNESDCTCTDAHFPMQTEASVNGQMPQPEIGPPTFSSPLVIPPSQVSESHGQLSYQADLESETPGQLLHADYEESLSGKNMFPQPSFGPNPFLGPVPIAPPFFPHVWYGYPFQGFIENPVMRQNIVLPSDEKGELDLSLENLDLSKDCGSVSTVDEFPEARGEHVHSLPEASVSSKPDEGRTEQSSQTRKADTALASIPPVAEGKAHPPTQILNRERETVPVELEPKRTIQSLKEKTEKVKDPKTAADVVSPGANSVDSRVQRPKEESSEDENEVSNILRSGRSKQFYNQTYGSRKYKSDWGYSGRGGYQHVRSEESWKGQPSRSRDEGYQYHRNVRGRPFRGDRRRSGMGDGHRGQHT
How it was run: as §1

OTUD5 = molecular target: T5, OTUD5 (UniProt Q96G74)
T5 sequence (whole entry): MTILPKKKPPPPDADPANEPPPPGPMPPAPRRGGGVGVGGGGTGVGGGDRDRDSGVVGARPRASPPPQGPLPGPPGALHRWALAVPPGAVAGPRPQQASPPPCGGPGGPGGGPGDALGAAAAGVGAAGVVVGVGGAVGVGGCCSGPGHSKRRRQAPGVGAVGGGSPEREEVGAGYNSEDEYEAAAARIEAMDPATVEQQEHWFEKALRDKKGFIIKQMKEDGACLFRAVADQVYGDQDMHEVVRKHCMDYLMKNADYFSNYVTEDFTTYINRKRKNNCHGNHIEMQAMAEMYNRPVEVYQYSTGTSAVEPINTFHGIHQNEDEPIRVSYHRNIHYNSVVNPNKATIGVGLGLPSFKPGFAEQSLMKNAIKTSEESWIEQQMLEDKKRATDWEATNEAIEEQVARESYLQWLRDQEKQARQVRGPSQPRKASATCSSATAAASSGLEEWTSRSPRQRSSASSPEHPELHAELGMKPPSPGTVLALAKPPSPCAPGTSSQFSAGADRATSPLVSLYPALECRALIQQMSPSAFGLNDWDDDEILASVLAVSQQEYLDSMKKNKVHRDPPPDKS
How it was run: as §1

Measured: log2 ratio of Biotin-Ahx-Ub-VS probe labelling

Chain of EIF3F (O00303 whole entry): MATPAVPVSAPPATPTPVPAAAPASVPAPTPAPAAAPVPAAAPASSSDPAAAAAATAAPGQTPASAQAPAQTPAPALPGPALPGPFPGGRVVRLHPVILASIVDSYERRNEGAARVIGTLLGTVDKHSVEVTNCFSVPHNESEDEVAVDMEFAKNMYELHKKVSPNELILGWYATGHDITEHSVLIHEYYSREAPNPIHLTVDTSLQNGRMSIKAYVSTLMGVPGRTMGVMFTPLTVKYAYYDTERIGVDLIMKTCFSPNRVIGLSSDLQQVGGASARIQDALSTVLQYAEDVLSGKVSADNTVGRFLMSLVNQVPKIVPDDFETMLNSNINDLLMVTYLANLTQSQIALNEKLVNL
Chain of EIF3H (O15372 whole entry): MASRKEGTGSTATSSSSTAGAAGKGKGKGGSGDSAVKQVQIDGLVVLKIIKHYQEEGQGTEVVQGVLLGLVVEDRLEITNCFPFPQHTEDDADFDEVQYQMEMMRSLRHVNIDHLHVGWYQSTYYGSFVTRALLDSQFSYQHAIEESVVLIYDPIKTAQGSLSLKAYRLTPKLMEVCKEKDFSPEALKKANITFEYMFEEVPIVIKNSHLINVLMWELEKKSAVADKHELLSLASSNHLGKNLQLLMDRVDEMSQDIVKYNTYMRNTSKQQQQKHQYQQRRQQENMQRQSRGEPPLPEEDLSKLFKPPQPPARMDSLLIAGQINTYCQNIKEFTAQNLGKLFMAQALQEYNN
Chain of OTUB1 (Q96FW1 whole entry): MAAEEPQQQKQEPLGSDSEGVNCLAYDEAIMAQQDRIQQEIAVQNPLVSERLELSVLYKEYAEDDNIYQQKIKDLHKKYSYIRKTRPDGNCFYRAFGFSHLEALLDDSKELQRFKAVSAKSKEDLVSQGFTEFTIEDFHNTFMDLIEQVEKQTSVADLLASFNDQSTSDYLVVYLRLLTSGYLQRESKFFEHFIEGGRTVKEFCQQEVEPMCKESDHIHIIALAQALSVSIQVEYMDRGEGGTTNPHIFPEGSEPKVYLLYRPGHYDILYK
Chain of ATXN3 (P54252 whole entry): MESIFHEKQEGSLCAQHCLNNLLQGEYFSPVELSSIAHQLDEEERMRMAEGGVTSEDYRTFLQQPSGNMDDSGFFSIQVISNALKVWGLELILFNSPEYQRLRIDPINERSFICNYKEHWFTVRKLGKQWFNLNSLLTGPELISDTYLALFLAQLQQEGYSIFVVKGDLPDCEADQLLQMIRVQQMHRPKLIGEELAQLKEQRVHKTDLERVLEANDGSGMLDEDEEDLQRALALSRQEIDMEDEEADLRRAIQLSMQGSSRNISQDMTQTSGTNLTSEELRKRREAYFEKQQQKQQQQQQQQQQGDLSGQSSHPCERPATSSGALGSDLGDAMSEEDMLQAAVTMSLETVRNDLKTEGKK

CCc1c[nH]c(CNC(=O)CCl)n1.Cl
inactive: ALG13 0.0285 | ATXN3 -0.421 | BAP1 -0.464 | EIF3F -1.13 | EIF3H 0.281 | FAM105A 0.0309 | OTUB1 -0.461 | OTUD4 -0.214 | OTUD5 -0.482
